PubChem BioAssay (NCI)
About 83,000 compounds went through this panel and 20% of them were active in at least one assay; those are over-represented in the sample as a whole.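 For each line, cells grew in 96-well plates with the test compound present at a single concentration for 48 hours.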 Active and inactive are the calls of the source. How the source made its calls: active means growth percent below 10; inactive means the rest.

Each compound was assayed on COLO 205 colon (assay: NCI-60 one-dose screen, 48 h (100 = growth as untreated, 0 = no growth, -100 = all killed)). Conditions: 10 µM unless noted.

Row | SMILES | growth
1 | C/C(=N\Nc1cc(C)c2ccccc2n1)c1ccccn1 | 3.41% (active)
2 | COC(=O)CNc1nc(N(C)O)nc(N(C)O)n1 | 12.7% (inactive)
3 | Cc1ccc(-c2nc([P+](c3ccccc3)(c3ccccc3)c3ccccc3)c(N3C[C@H]4C[C@H](C3)c3cccc(=O)n3C4)o2)cc1 | 48.9% (inactive)
4 | COC(=O)[C@]12CC[C@@H](C)[C@H](C)[C@@H]1C1=CC[C@@H]3[C@@]4(C)CC(=O)[C@H](OC(=O)c5ccco5)[C@@]5(C)COC(=C45)C[C@@]3(C)[C@]1(C)CC2 | -40.6% (active)
5 | COc1ccc(/C=C/C(=O)NCC(C)O)cc1 (stereo not drawn) | 104% (inactive)
6 | Cc1nn(-c2ccc(Cl)cc2)c(=O)n1CCn1cnc2ccccc21 | 118% (inactive)
7 | CN1CCN(CCOc2ccc(-c3cnc4c(-c5ccccc5F)cnn4c3)cc2)CC1 | -79.3% (active)
8 | O=C(NO)c1ccc(Cn2c(=O)n(-c3ccccc3)c(=O)c3ccccc32)cc1 | -62.4% (active)
9 | COc1cccc2c1C(=O)c1c(O)c3c(c(O)c1C2=O)C[C@@](O)(C(=O)CO)C[C@@H]3OC1C[C@H](N)[C@H](O)[C@H](C)O1 (stereo partly drawn) | -81.6% (active)
10 | CCC(CC)C(=O)OC(C)COc1ccc(C(C)(C)C)cc1 (stereo not drawn) | 124% (inactive)
11 | CN1CCN(CCOc2ccc(-c3cnc4c(-c5cccc(F)c5)cnn4c3)cc2)CC1 | 32.4% (inactive)
12 | CCCC1CCCCN1C(=O)OCC(C)C (stereo not drawn) | 99.7% (inactive)
13 | O=S(=O)(NCCNc1cc(-c2cn(-c3ccccc3)nc2-c2cccc(O)c2)ccn1)c1cccc(F)c1 | -4.68% (active)
